63 molecules from PubChem BioAssay AID1851 (National Center for Advancing Translational Sciences (NCATS), 2009) can be followed below.

The structures appear in SMILES notation. Out of some 16,000 compounds screened, about 5,100 (32%) were called active. Inconclusive results (about 25%) are left out. This is one part of the list. Values without a mark were called inactive. Calls come from the whole dose curve; as a rule, active = well fitted curve in the direction sought with a large enough effect; inconclusive = small, poorly fitted or top-dose-only effect, or effect the other way; inactive = no such curve, though single readings can be large or run the other way.
% is set by controls: 0 for no effect and ±100 for the full control effect.

Chain of Cytochrome P450 3A4 (Homo sapiens) (P08684 whole entry, looked up): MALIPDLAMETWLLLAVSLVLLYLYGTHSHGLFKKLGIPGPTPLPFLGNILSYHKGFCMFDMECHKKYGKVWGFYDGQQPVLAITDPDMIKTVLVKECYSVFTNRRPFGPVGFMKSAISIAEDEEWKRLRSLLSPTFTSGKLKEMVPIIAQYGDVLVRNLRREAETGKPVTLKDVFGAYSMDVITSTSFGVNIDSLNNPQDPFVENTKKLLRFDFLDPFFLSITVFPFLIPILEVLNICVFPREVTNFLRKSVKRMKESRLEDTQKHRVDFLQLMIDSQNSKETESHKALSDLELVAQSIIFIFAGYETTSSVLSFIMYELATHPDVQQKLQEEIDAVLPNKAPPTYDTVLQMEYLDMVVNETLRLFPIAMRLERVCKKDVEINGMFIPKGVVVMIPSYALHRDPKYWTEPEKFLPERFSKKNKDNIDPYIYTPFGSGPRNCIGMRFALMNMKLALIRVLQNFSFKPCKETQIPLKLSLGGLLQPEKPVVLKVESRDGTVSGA

The test has as its target Cytochrome P450 3A4 (Homo sapiens) (UniProt P08684). Briefly: Cytochrome panel assay with activity outcomes. Particulars: recombinant CYP, pro-luciferin dealkylation, luminescence, p450-cyp3a4; series mostly up to 57.1 µM.
Regarding `O=C(O)c1ccccc1-c1ccccc1C(=O)Nc1ccc2c(c1)Cc1ccccc1-2`, the activity, negative = inhibition was -22.9% [at 11.4 µM].
In general, AC50 refers to the concentration at which the activity in the assay is half-maximal. Take `COc1ccc(-c2[nH]c(-c3ccc(C(=O)O)cc3)nc2-c2ccccc2)cc1`: the AC50 result was “inactive”.
Consider `O=C(/C=C/c1cc2c(cc1Br)OCO2)NCc1ccc(Cl)cc1`, for which the AC50 is 2.51 µM (active).
In the case of `Cc1ccc(NC(=O)/C(=C/c2cccc([N+](=O)[O-])c2)NC(=O)C2CCCCC2)c(C)c1`, the AC50 is 1 µM (active).
On to `O=C(NCCc1c[nH]c2ccccc12)[C@@H]1C[C@H]1[C@@H](NP(=O)(c1ccccc1)c1ccccc1)c1ccccc1`, for which the AC50 is 1.26 µM (active).
Consider `CC(C)Oc1ccc(N2CC(C(=O)OCC(=O)NCc3ccccc3)CC2=O)cc1` (stereo not drawn), for which the activity, negative = inhibition is 1.29% [at 2.29 µM].
As for `O=C(NCCN1CCN(Cc2ccccc2)CC1)C1c2ccccc2C(=O)N2CCc3ccccc3C12` (stereo not drawn), the activity, negative = inhibition is -22.2% [at 2.29 µM].
On to `COc1ccc2c3c([nH]c2c1)[C@@H]1C[C@@H]2[C@@H](C[C@H](O)[C@H](OC)[C@H]2C(=O)O)CN1CC3`, for which the activity, negative = inhibition was -7.07% [at 25.6 µM].
With `CCN(c1ccccc1)c1cc(NC)[n+](C)c(C)n1`, the AC50 result is “inactive”.
For `COc1ccc(OC)c(C2C(C(=O)Nc3nc4ccccc4s3)=C(C)NC3=C2C(=O)CCC3)c1` (stereo not drawn), the AC50 is 2.24 µM (active).
The same measure, in the same setting: with `CS/C(N)=N/N=C/c1ccc([N+](=O)[O-])cc1` the entry was “inactive”.
As to `O=S1(=O)C=C(Oc2ccc3ccccc3c2)c2ccccc21`, the AC50 result was “inactive”.
Still for that read-out and setting: then `c1csc(CNCCCN2CCOCC2)c1`, with “inactive”; and `Cc1ccc(S(=O)(=O)Oc2ccc(C3C4=C(CCCC4=O)OC4=C3C(=O)CCC4)cc2)cc1`, with 6.31 µM (active).
For the molecule `COc1ccc(-c2nc3cnc(N4CCN(C)CC4)nc3n(Cc3cccs3)c2=O)cc1`, the AC50 result was “inactive”.
Still for that read-out and setting: with `O=C(CCCCCn1c(=S)[nH]c2cc3c(cc2c1=O)OCO3)N1CCN(C2CCCCC2)CC1` the figure was 1.12 µM (active); with `Cc1sc2ncn(CC(=O)NCCCC(=O)N3CCN(c4ncccn4)CC3)c(=O)c2c1C`, 14.1 µM (active); with `Cc1nc(SCC(=O)Nc2ccc(N3CCOCC3)cc2)nc(C)c1C`, 14.1 µM (active).
As to `O=c1[nH]ncn2cccc12`, the AC50 entry was “inactive”.
Still for that read-out and setting: with `CCCCN(C(=O)NC(=O)Nc1ccccc1OCC)S(C)(=O)=O` the entry was “inactive”.
`O=C(NCCCc1ccccc1)c1cccs1`: the AC50 result is “inactive”.
On to `N=C(N)SCCSC(=N)N`, for which the activity, negative = inhibition was -5.54% [at 11.4 µM].
On to `CC[N+](C)(CC)CCN1C(=O)c2ccccc2S1(=O)=O`, for which the activity, negative = inhibition was 6.19% [at 11.4 µM].
For the molecule `CN(C)Cc1ccccc1-c1nccc(N(C)C)n1`, the AC50 is 10 µM (active).
As for `Cc1nc(-c2cccnc2)sc1C(=O)Nc1ccc(F)cc1F`, the AC50 was 15.8 µM (active).
As to `COc1cccc(NC(=S)N(CCc2nc3cc(C)c(C)cc3[nH]2)Cc2cccnc2)c1`, the AC50 was 2.51 µM (active).
Consider `Cc1cc(C)c2nc3c(c([C@H](O)[C@@H]4CCCCN4)c2c1)CC/C3=C/c1ccc(Cl)cc1`, for which the activity, negative = inhibition was -1.86% [at 11.4 µM].
In the case of `COc1ccccc1-c1cc(NCc2cccnc2)ncn1`, the AC50 is 5.01 µM (active).
On to `COc1c(N2CCN(C(=S)Nc3ccc(F)cc3)C(C)C2)c(F)cc2c(=O)c(C(=O)O)cn(C3CC3)c12` (stereo not drawn), for which the AC50 entry was “inactive”.
For the molecule `CN(Cc1ccco1)c1ncncc1-c1cccnc1`, the AC50 is 2.51 µM (active).
As to `COc1ccccc1N1CCN(CCCCNC(=O)c2ccc(-c3ccc(C(C)=O)cc3)cc2)CC1`, the AC50 result is “inactive”.
As for `CCOc1ccc(N(CCC#N)S(=O)(=O)c2ccc(OC)cc2)cc1`, the AC50 is 11.2 µM (active).
Still for that read-out and setting: then `COc1cccc(Nc2ncc3nc(-c4ccc(F)cc4)c(=O)n(CCC#N)c3n2)c1`, with 3.16 µM (active); and `CCOC(=O)c1cnn(-c2nc(-c3cccc(F)c3)cs2)c1C(F)(F)F`, with “inactive”; and `Cc1ccnc(NS(=O)(=O)c2ccc(N)cc2)n1`, with “inactive”.
For the molecule `CCN(CC)S(=O)(=O)c1ccc(OC)c(NC(=O)c2cc([N+](=O)[O-])ccc2Cl)c1`, the AC50 is 12.6 µM (active).
On to `CCOc1cccc(C2C(C(=O)c3ccc(C)o3)=C(O)C(=O)N2Cc2ccncc2)c1` (stereo not drawn), for which the AC50 is 5.01 µM (active).
`COc1cccc(-c2cncnc2N(C)Cc2ccco2)c1`: the AC50 is 2.51 µM (active).
With `Cc1ccc(C)c(NC(=S)N(CCc2nc3cc(C)c(C)cc3[nH]2)Cc2cccnc2)c1`, the AC50 is 2.51 µM (active).
With `NS(=O)(=O)c1ccc(NCc2cnc3ccccc3n2)cc1`, the activity, negative = inhibition was -7.19% [at 11.4 µM].
Still for that read-out and setting: then `CO[C@@H]1COC(=O)[C@H](CCSC)NC(=O)C/C=C\[C@@H](C)COC(=O)[C@@H]2CCCN2C(=O)C/C=C\[C@H]1C`, with -23.1% [at 11.4 µM].
Regarding `O=C(c1ccc(Br)cc1)c1cc([N+](=O)[O-])ccc1N1CCCCC1`, the AC50 is 3.55 µM (active).
Consider `CN(C)c1ccc(-c2ccc3ncnc(-n4ccnc4)c3c2)cc1`, for which the concentration at half-maximal activity (AC50) was 1 µM (active).
Take `CN(C)CCCNc1ncnc2nc[nH]c12`: the activity, negative = inhibition was -8.34% [at 11.4 µM].
As to `COc1ccc(CN(CCC#N)C(=S)NC(=O)c2ccccc2)cc1`, the AC50 is 14.1 µM (active).
`COc1ccc(-n2c(=O)c(CCc3ccccc3)nc3cnc(N4CCOCC4)nc32)cc1`: the AC50 was 12.6 µM (active).
Still for that read-out and setting: then `CCCC[C@@H]1C[C@H]1C(NC(=O)Cc1ccccc1)c1ccc(Cl)cc1` (stereo partly drawn), with 2.51 µM (active); and `Cc1nn(Cc2c(F)c(F)c(F)c(F)c2F)c(C)c1NC(=O)c1c(-c2ccccc2)nn(-c2ccccc2)c1C`, with 2.24 µM (active); and `CC(c1ccc(Cl)cc1)n1c(-c2ccc3ccccc3n2)n[nH]c1=S` (stereo not drawn), with 7.94 µM (active).
For `CCCS(=O)(=O)N1CCCC(C(=O)NCCCN2CCN(c3cccc(Cl)c3)CC2)C1` (stereo not drawn), the AC50 entry was “inactive”.
`CC(C)OC(=O)c1cc2c(OC[C@@H](O)CNC(C)(C)C)cccc2[nH]1`: the AC50 result was “inactive”.
With `CCOC(=O)C(C)n1cnc2c(oc3ccccc32)c1=O` (stereo not drawn), the AC50 entry was “inactive”.
Regarding `C=CCOc1c2ccc(C(=O)NC3CCCc4ccccc43)cc2nn1C` (stereo not drawn), the activity, negative = inhibition was 3.25% [at 2.29 µM].
As to `Cc1nn(Cc2ccc(Cl)cc2)c(C)c1NC(=O)CSc1nc2c(c(C(F)(F)F)n1)CCc1ccccc1-2`, the AC50 is 3.16 µM (active).
Turning to `COc1ccc(CCNC(=O)c2nnn(CC(=O)Nc3ccccc3C)c2N)cc1OC`, the half-maximal activity concentration (AC50) is 12.6 µM (active).
In the case of `C=C1C(=O)C=C2CN(C(=O)c3ccccc3)[C@@](Cc3ccc(OC)cc3)(C(=O)OC)[C@@H]12`, the AC50 is 1.58 µM (active).
As for `Cc1cccc2c1Oc1ccccc1[C@@H]2NC(=O)c1ccc([N+](=O)[O-])cc1`, the activity, negative = inhibition is -14% [at 11.4 µM].
As to `Cc1ccc(-c2nn3c(C)nnc3c3ccccc23)cc1S(=O)(=O)NCCN1CCOCC1`, the AC50 is 8.91 µM (active).
On to `CN1CCN(c2ncc3nc(-c4cccc(C#N)c4)c(=O)n(C)c3n2)CC1`, for which the AC50 result is “inactive”.
As for `NC(=O)C1(N2CCCCC2)CCN(C(=S)Nc2ccc(Cl)cc2)CC1`, the AC50 entry was “inactive”.
Consider `Cc1cccc(-n2cnc(C(=O)NC3CCCCCC3)c2)n1`, for which the AC50 is 14.1 µM (active).
On to `COc1cccc(C(=O)n2c(SC)nc3cc4c(cc32)OCCO4)c1`, for which the AC50 entry was “inactive”.
Take `Cc1ccc(SCc2nnc(NC(=O)c3ccccc3)s2)cc1`: the AC50 result is “inactive”.
